Experimental data from the supplement of paper PMC10849652.
Of roughly 7,900 targets only a part is listed; those with a hit were picked by preference. About 0.6% of all pairs of compound and target were hits.

Tests used:
Assay in all cases: log2 fold change, soluble protein after heating vs DMSO (PISA); higher = thermal stabilisation; K562 cells, 10 uM, 30 min; active = over 0.2 and 3.5 SD of the protein, either way, in both replicates (recomputed)
[1] = compound: COC1=CC=C(C=C1)CN2C=CC3=C2C=C(C=C3)C(=O)NO
Method in brief: (§1)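 Quantification of soluble protein used TMTpro 16plex LC-MS/MS, with channel sums equalised. Samples were the supernatant after 21,000xg for 90 min of pooled aliquots from K562 cells (2×10^6 cells/mL) treated with 10 μM compound for 30 min, heated for 3 min over 48°C-58°C, and extracted in PBS with 0.5% NP-40 at 4°C. Values, from duplicates, describe thermal stability against control samples on a log2 fold-change scale.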

[2] = compound: CON(C)C(=O)N1N=C(c2cc(F)ccc2F)S[C@@]1(CCCN)c1ccccc1 [filanesib]
Method in brief: as §1

[3] = compound: CO[C@H]1C[C@@H]2CC[C@@H](C)[C@@](O)(O2)C(=O)C(=O)N2CCCC[C@H]2C(=O)O[C@H]([C@H](C)C[C@@H]2CC[C@H](n3cnnn3)[C@H](OC)C2)CC(=O)[C@H](C)/C=C(\C)[C@@H](O)[C@@H](OC)C(=O)[C@H](C)C[C@H](C)/C=C/C=C/C=C/1C [zotarolimus]
Method in brief: as §1

[4] = compound: COc1cc(C(=O)O)ccc1NC(=O)[C@@H]1N[C@@H](CC(C)(C)C)[C@](C#N)(c2ccc(Cl)cc2F)[C@H]1c1cccc(Cl)c1F [idasanutlin]
Method in brief: as §1

[5] = compound: COc1cc(Nc2ncc3c(n2)-c2ccc(Cl)cc2C(c2c(F)cccc2OC)=NC3)ccc1C(=O)O [alisertib]
Method in brief: as §1

[6] = compound: COc1cc2nc(-c3cc(F)ccc3O)nc(N[C@@H]3CNC[C@H]3C(C)(C)O)c2cc1OC
Method in brief: as §1

[7] = compound: COc1cc2ncnc(Nc3ccc(F)c(Cl)c3)c2cc1OCCCN1CCOCC1 [gefitinib]
Method in brief: as §1

[8] = compound: COc1cccc2cc(-c3nc([C@H]4CC[C@H](C(=O)O)CC4)n4ncnc(N)c34)[nH]c12
Method in brief: as §1

[9] = compound: CS(=O)(=O)CCNCc1ccc(-c2ccc3ncnc(Nc4ccc(OCc5cccc(F)c5)c(Cl)c4)c3c2)o1 [lapatinib]
Method in brief: as §1

[10] = compound: CS(=O)(=O)N1CCN(Cc2cc3nc(-c4cccc5[nH]ncc45)nc(N4CCOCC4)c3s2)CC1 [pictilisib]
Method in brief: as §1

UniProt Q9BUB7, sequence (Q9BUB7 whole entry, looked up): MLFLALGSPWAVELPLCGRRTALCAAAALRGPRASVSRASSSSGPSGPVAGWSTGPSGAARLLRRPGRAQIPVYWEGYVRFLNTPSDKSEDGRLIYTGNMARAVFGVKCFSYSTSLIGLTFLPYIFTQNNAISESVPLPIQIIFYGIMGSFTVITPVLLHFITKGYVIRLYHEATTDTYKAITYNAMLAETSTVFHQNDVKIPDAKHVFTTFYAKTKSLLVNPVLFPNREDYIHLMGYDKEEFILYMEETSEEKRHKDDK
UniProt Q8TBZ6, sequence (Q8TBZ6 whole entry, looked up): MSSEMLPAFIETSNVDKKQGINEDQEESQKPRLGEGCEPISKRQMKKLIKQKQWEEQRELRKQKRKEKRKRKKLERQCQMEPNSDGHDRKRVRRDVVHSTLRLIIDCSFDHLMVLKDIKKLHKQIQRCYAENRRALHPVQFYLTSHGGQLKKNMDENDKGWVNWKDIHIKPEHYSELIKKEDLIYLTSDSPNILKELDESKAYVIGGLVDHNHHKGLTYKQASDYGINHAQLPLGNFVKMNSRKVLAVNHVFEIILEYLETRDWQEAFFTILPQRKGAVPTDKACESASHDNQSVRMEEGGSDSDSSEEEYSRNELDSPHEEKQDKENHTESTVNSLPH
UniProt P21796, sequence (P21796 whole entry, looked up): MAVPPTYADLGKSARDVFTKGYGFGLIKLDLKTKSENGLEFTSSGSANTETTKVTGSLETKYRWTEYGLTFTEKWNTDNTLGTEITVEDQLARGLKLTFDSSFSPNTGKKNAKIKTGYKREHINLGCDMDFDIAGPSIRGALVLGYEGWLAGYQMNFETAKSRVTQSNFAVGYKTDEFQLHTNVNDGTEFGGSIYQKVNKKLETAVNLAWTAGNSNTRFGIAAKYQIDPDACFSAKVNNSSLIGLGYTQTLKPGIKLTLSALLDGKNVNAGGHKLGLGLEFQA
UniProt Q7Z7G8, sequence (Q7Z7G8 whole entry, looked up): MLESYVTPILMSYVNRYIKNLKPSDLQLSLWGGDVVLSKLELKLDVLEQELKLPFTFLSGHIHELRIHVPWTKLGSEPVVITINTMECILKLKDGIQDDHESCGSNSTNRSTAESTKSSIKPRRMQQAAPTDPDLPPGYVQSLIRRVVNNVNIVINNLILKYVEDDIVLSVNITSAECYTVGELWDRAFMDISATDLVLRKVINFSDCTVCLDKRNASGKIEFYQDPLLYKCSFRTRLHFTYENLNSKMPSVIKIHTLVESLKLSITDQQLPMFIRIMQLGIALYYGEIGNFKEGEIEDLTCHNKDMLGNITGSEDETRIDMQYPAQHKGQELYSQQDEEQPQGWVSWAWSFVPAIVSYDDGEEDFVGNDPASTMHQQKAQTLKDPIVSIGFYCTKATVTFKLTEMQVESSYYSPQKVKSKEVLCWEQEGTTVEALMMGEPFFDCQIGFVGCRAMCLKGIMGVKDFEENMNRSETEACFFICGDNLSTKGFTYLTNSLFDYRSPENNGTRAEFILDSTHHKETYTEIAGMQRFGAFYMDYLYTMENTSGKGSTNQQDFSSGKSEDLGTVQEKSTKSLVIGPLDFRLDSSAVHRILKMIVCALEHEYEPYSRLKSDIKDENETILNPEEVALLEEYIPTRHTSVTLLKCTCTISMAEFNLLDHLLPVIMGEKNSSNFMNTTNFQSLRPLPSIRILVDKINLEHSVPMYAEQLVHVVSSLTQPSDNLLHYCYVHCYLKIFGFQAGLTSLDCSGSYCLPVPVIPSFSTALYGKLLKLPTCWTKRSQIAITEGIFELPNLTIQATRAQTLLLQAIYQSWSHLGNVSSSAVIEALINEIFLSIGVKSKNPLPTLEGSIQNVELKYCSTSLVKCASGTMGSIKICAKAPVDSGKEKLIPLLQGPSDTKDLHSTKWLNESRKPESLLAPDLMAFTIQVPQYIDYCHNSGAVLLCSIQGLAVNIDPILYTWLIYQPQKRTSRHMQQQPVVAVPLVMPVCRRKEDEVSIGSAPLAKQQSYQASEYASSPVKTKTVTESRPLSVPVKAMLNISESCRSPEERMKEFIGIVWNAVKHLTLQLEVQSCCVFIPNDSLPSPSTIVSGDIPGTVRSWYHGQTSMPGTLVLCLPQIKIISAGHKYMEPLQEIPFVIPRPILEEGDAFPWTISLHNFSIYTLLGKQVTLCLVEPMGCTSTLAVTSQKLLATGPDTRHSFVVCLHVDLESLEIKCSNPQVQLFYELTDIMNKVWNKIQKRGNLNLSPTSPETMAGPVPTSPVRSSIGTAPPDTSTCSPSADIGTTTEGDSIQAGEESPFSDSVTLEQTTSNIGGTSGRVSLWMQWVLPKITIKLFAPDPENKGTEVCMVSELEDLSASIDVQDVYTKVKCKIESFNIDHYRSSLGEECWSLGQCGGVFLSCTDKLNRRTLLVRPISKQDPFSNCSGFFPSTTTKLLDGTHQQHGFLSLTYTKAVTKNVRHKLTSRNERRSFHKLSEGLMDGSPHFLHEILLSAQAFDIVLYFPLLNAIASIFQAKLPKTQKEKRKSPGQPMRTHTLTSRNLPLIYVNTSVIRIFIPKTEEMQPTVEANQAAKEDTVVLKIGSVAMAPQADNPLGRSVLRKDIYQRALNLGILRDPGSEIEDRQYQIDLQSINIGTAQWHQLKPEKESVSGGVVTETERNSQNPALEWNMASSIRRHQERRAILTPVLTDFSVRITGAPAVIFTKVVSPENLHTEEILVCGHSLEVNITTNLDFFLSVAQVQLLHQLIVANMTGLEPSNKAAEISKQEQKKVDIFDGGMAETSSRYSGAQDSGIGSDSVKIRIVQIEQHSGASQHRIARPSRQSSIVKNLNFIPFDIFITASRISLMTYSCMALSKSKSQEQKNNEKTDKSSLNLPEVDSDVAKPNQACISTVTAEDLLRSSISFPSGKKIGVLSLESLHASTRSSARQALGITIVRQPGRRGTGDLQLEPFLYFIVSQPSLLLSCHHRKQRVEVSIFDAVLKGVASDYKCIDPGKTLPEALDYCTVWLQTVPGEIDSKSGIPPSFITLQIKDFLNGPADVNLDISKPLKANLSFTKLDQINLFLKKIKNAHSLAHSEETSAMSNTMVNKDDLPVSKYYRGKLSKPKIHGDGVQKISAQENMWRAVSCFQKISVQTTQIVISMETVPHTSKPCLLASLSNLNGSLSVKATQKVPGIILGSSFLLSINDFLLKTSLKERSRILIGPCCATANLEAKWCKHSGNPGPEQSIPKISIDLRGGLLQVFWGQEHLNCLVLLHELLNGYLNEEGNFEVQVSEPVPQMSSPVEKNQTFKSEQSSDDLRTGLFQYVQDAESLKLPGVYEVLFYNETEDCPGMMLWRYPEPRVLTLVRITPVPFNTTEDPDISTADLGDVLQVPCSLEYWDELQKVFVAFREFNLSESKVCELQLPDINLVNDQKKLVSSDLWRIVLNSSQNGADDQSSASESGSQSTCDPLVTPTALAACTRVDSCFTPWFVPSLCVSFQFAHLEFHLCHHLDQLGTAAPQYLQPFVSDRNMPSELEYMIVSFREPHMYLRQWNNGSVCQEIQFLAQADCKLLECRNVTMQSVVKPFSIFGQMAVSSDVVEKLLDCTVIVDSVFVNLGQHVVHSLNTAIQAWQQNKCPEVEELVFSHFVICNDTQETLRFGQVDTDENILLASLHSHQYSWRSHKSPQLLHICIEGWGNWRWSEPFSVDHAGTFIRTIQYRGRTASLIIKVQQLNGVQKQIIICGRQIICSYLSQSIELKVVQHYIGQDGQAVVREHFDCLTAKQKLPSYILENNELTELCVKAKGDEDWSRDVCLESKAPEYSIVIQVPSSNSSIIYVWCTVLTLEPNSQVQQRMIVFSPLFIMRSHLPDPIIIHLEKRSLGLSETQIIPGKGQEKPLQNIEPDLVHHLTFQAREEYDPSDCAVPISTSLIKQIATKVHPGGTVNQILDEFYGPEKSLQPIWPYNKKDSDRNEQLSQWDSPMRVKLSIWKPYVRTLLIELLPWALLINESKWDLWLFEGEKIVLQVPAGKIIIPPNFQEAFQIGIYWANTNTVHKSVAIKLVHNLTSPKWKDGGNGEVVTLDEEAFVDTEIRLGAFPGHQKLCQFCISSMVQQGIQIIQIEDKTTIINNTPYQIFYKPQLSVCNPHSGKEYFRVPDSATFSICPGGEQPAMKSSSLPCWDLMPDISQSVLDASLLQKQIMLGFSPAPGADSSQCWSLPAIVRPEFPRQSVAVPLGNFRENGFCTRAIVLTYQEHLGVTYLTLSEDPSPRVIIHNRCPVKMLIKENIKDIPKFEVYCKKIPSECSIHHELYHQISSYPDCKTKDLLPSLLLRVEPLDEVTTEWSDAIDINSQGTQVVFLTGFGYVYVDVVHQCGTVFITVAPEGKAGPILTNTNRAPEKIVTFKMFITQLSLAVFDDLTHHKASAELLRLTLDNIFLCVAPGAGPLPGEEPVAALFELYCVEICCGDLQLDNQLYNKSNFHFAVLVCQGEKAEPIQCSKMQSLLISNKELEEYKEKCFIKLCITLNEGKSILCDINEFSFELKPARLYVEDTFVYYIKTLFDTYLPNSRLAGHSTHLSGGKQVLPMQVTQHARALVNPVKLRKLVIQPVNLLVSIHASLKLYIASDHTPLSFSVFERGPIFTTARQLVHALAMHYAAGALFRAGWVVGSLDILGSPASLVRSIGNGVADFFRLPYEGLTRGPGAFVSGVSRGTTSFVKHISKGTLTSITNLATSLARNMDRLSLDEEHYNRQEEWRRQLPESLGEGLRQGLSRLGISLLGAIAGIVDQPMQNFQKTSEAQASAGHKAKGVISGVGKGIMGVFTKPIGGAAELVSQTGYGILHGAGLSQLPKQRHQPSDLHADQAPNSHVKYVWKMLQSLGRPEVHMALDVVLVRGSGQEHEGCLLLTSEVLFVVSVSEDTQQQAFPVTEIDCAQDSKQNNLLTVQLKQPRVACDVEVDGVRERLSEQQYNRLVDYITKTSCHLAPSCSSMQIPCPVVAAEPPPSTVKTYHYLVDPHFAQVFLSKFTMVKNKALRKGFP
UniProt O00258, sequence (O00258 whole entry, looked up): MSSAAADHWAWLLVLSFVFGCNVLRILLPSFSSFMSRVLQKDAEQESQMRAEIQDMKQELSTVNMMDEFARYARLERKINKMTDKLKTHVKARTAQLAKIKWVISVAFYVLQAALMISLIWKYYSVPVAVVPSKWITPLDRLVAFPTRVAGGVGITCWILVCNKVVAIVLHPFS

Target | log2 fold change [1] | log2 fold change [2] | log2 fold change [3] | log2 fold change [4] | log2 fold change [5] | log2 fold change [6] | log2 fold change [7] | log2 fold change [8] | log2 fold change [9] | log2 fold change [10]
XPNPEP3 (UniProt Q9NQH7) | -0.12 (inactive) | -0.082 (inactive) | -0.021 (inactive) | -0.032 (inactive) | -0.011 (inactive) | 0.027 (inactive) | -0.002 (inactive) | 0.078 (inactive) | -0.024 (inactive) | 0.027 (inactive)
TRAPPC13 isoform 5 (UniProt A5PLN9) | 0.094 (inactive) | 0.052 (inactive) | 0.045 (inactive) | -0.016 (inactive) | -0.123 (inactive) | 0.009 (inactive) | 0.005 (inactive) | -0.046 (inactive) | 0.116 (inactive) | 0.015 (inactive)
WASHC2A (UniProt Q641Q2) | 0.007 (inactive) | 0.019 (inactive) | -0.053 (inactive) | 0.063 (inactive) | -0.065 (inactive) | -0.011 (inactive) | -0.009 (inactive) | -0.005 (inactive) | 0.02 (inactive) | 0.038 (inactive)
WDR7 (UniProt Q9Y4E6) | -0.04 (inactive) | 0.084 (inactive) | 0.045 (inactive) | -0.016 (inactive) | -0.076 (inactive) | -0.102 (inactive) | -0.027 (inactive) | -0.074 (inactive) | 0.003 (inactive) | -0.097 (inactive)
TMEM192 (UniProt Q8IY95) | -0.036 (inactive) | -0.162 (inactive) | -0.047 (inactive) | 0.037 (inactive) | -0.048 (inactive) | -0.009 (inactive) | -0.047 (inactive) | 0.099 (inactive) | -0.02 (inactive) | 0.038 (inactive)
TMTC3 (UniProt Q6ZXV5) | -0.092 (inactive) | 0.01 (inactive) | 0.006 (inactive) | -0.03 (inactive) | 0.105 (inactive) | -0.085 (inactive) | -0.007 (inactive) | -0.041 (inactive) | 0.053 (inactive) | 0.032 (inactive)
XPO5 (UniProt Q9HAV4) | 0.019 (inactive) | -0.122 (inactive) | 0.023 (inactive) | -0.055 (inactive) | -0.008 (inactive) | -0.068 (inactive) | -0.008 (inactive) | -0.052 (inactive) | -0.004 (inactive) | -0.034 (inactive)
USP3 (UniProt Q9Y6I4) | 0.131 (inactive) | -0.246 (inactive) | 0.009 (inactive) | -0.039 (inactive) | 0.085 (inactive) | -0.201 (inactive) | -0.007 (inactive) | -0.014 (inactive) | 0.053 (inactive) | 0.027 (inactive)
VTA1 (UniProt Q9NP79) | -0.01 (inactive) | -0.033 (inactive) | 0.044 (inactive) | -0.094 (inactive) | -0.014 (inactive) | 0.056 (inactive) | -0.003 (inactive) | -0.008 (inactive) | -0.014 (inactive) | 0.006 (inactive)
TTC4 (UniProt O95801) | 0.087 (inactive) | 0.004 (inactive) | 0.016 (inactive) | -0.003 (inactive) | 0.029 (inactive) | 0.054 (inactive) | 0.032 (inactive) | -0.072 (inactive) | -0.003 (inactive) | -0.016 (inactive)
TMEM263 (UniProt Q8WUH6) | -0.096 (inactive) | -0.654 (active) | -0.038 (inactive) | -0.09 (inactive) | -0.043 (inactive) | -0.789 (active) | -0.042 (inactive) | 0.065 (inactive) | -0.045 (inactive) | -0.208 (inactive)
TMEM173 (UniProt Q86WV6) | -0.177 (inactive) | 0.007 (inactive) | 0.025 (inactive) | -0.209 (inactive) | -0.073 (inactive) | 0.034 (inactive) | -0.013 (inactive) | -0.008 (inactive) | -0.062 (inactive) | -0.037 (inactive)
TMEM161A (UniProt Q9NX61) | -0.021 (inactive) | -0.148 (inactive) | -0.072 (inactive) | -0.167 (inactive) | 0.009 (inactive) | -0.033 (inactive) | -0.01 (inactive) | 0.051 (inactive) | 0.075 (inactive) | -0.106 (inactive)
TMEM189-UBE2V1 (UniProt I3L0A0) | -0.034 (inactive) | -0.051 (inactive) | -0.049 (inactive) | -0.024 (inactive) | -0.105 (inactive) | -0.048 (inactive) | -0.034 (inactive) | 0.112 (inactive) | 0.011 (inactive) | -0.026 (inactive)
VRK2 (UniProt Q86Y07) | -0.009 (inactive) | 0.075 (inactive) | 0 (inactive) | -0.066 (inactive) | 0.042 (inactive) | 0.003 (inactive) | 0.018 (inactive) | -0.027 (inactive) | -0.003 (inactive) | -0.06 (inactive)
VPS13B (UniProt Q7Z7G8) | 0.019 (inactive) | -0.11 (inactive) | -0.007 (inactive) | 0.025 (inactive) | 0.07 (inactive) | -0.111 (inactive) | 0.019 (inactive) | 0.07 (inactive) | -0.018 (inactive) | 0.057 (inactive)
TMEM70 (UniProt Q9BUB7) | -0.041 (inactive) | -0.157 (inactive) | -0.009 (inactive) | -0.016 (inactive) | 0.126 (inactive) | -0.118 (inactive) | -0.026 (inactive) | 0.106 (inactive) | -0.039 (inactive) | 0.059 (inactive)

Target | log2 fold change [1] | log2 fold change [2] | log2 fold change [3] | log2 fold change [4] | log2 fold change [5] | log2 fold change [6] | log2 fold change [7] | log2 fold change [8] | log2 fold change [9] | log2 fold change [10]
WRB (UniProt O00258) | -0.036 (inactive) | -0.041 (inactive) | -0.019 (inactive) | -0.032 (inactive) | -0.031 (inactive) | -0.066 (inactive) | 0.012 (inactive) | 0.051 (inactive) | 0.03 (inactive) | 0.094 (inactive)
TOM1L1 (UniProt O75674) | -0.006 (inactive) | 0.06 (inactive) | 0.008 (inactive) | -0.142 (inactive) | -0.073 (inactive) | 0.061 (inactive) | 0.056 (inactive) | -0.051 (inactive) | -0.007 (inactive) | -0.076 (inactive)
TMEM223 (UniProt A0PJW6) | -0.042 (inactive) | -0.109 (inactive) | 0.083 (inactive) | -0.112 (inactive) | -0.046 (inactive) | -0.147 (inactive) | -0.028 (inactive) | 0.038 (inactive) | 0.018 (inactive) | -0.007 (inactive)
TYW1 (UniProt Q9NV66) | -0.16 (inactive) | -0.01 (inactive) | 0.019 (inactive) | -0.023 (inactive) | 0 (inactive) | 0.095 (inactive) | 0.013 (inactive) | -0.006 (inactive) | 0 (inactive) | -0.147 (inactive)
VPS53 isoform 4 (UniProt Q5VIR6) | 0.015 (inactive) | -0.008 (inactive) | 0.095 (inactive) | -0.048 (inactive) | 0.01 (inactive) | 0.089 (inactive) | 0.025 (inactive) | 0.003 (inactive) | 0.012 (inactive) | -0.066 (inactive)
WDR11 (UniProt Q9BZH6) | -0.069 (inactive) | 0.027 (inactive) | -0.058 (inactive) | -0.124 (inactive) | -0.062 (inactive) | 0.104 (inactive) | -0.016 (inactive) | 0.094 (inactive) | -0.094 (inactive) | 0.094 (inactive)
VDAC1 (UniProt P21796) | 0 (inactive) | -0.036 (inactive) | -0.01 (inactive) | -0.004 (inactive) | -0.033 (inactive) | -0.023 (inactive) | -0.007 (inactive) | 0.052 (inactive) | 0 (inactive) | 0.002 (inactive)
VPS39 (UniProt Q96JC1) | -0.038 (inactive) | -0.119 (inactive) | 0.023 (inactive) | -0.028 (inactive) | -0.012 (inactive) | 0.021 (inactive) | 0.051 (inactive) | -0.059 (inactive) | -0.012 (inactive) | -0.035 (inactive)
UQCR10 (UniProt Q9UDW1) | -0.084 (inactive) | -0.05 (inactive) | -0.02 (inactive) | 0.031 (inactive) | -0.005 (inactive) | 0.037 (inactive) | -0.028 (inactive) | 0.022 (inactive) | -0.038 (inactive) | -0.063 (inactive)
TRMT10A (UniProt Q8TBZ6) | -0.195 (inactive) | -0.134 (inactive) | 0.054 (inactive) | -0.081 (inactive) | 0.048 (inactive) | -0.006 (inactive) | -0.025 (inactive) | 0.028 (inactive) | 0.03 (inactive) | 0.093 (inactive)
TMEM87B (UniProt Q96K49) | -0.064 (inactive) | -0.046 (inactive) | -0.108 (inactive) | -0.05 (inactive) | -0.133 (inactive) | -0.002 (inactive) | 0.063 (inactive) | 0.036 (inactive) | 0.026 (inactive) | 0.055 (inactive)
WASHC2C, A0A096LPC5 | -0.072 (inactive) | 0.057 (inactive) | -0.062 (inactive) | 0.146 (inactive) | -0.042 (inactive) | 0.305 (inactive) | 0.018 (inactive) | 0.098 (inactive) | -0.141 (inactive) | 0.048 (inactive)
VPS51 (UniProt Q9UID3) | 0.029 (inactive) | -0.024 (inactive) | -0.01 (inactive) | -0.098 (inactive) | -0.092 (inactive) | 0.055 (inactive) | 0.019 (inactive) | -0.057 (inactive) | -0.032 (inactive) | 0.013 (inactive)
TRIM28 (UniProt Q13263) | 0.015 (inactive) | -0.017 (inactive) | 0.046 (inactive) | -0.031 (inactive) | -0.087 (inactive) | 0.003 (inactive) | 0.002 (inactive) | -0.03 (inactive) | -0.005 (inactive) | 0.033 (inactive)
UXT isoform 2 (UniProt Q9UBK9) | 0.473 (active) | 0.001 (inactive) | -0.067 (inactive) | 0.026 (inactive) | -0.016 (inactive) | 0.033 (inactive) | 0.049 (inactive) | -0.025 (inactive) | 0.077 (inactive) | 0.25 (inactive)
USP25 isoform 3 (UniProt Q9UHP3) | -0.011 (inactive) | 0.037 (inactive) | 0.014 (inactive) | -0.039 (inactive) | 0.027 (inactive) | 0.004 (inactive) | 0.032 (inactive) | 0.022 (inactive) | 0.001 (inactive) | 0.018 (inactive)
